# According to PubChem BioAssay (NCATS):
# Inconclusive results are not listed. A call without a number means that no potency is given here. The source made the active and inactive calls. Unless noted, calls follow the shape of the dose curve; as a rule, active = well fitted curve in the direction sought with a large enough effect; inconclusive = small, poorly fitted or top-dose-only effect, or another doubt; inactive = no such curve, though single readings can be large; an effect the other way counts as inactive or inconclusive.
# Key:
# [1] = target: Cytochrome P450 1A2 (Homo sapiens) (UniProt P05177); experiment: p450-cyp1a2 (AID 410; calls by dose curve)
# Sequence of Cytochrome P450 1A2 (Homo sapiens) (P05177 whole entry, looked up): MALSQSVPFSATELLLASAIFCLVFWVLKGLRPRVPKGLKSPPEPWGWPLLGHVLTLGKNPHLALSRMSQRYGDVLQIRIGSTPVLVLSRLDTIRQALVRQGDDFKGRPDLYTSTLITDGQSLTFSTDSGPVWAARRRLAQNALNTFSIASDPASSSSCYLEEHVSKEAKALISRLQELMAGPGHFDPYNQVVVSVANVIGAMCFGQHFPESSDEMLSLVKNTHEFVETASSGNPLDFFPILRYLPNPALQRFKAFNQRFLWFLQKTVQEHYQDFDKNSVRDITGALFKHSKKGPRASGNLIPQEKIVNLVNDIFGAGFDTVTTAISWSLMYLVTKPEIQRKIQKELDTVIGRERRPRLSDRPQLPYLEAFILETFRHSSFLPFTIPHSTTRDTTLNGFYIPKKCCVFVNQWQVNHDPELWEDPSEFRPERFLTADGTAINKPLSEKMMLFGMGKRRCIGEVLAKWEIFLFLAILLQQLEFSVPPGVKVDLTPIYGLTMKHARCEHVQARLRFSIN
# Outline: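 Human CYP1A2 (20nM) demethylated Luciferin-ME at its Km (100uM) in 100mM KPO4. After 10 min compound preincubation, NADPH regeneration ran the reaction 60 min at room temperature. Luciferin was read by luminescence, normalized to 57 uM furafylline.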
# [2] = target: Mitogen-activated protein kinase 10 (Mus musculus) (UniProt Q61831); experiment: JNK3 AlphaScreen Assay (AID 530; active = well fitted curve in either direction with a large enough effect, not every such curve was filed as active;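 also: kinase came from lysate of stimulated human HepG2 cells; signal reports phosphorylation of biotinylated GST-cJun 1-79 at Ser73 with 10 µM ATP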)
# Outline: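 Room-temperature AlphaScreen kinase assay; pre-activated HepG2 lysate as JNK3 source, biotin-GST-cJun(1-79) substrate, 10 uM ATP, compound 15 min preincubation.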
# [3] = target: 3',5'-cyclic-AMP phosphodiesterase 4B (Homo sapiens) (UniProt Q07343); experiment: qHTS Assay for Inhibitors of PDE-IV (AID 607; active = well fitted activation curve with a large enough effect in the main read-out, with a control signal flat, not every such curve was filed as active)
# Sequence of 3',5'-cyclic-AMP phosphodiesterase 4B (Homo sapiens) (Q07343 whole entry, looked up): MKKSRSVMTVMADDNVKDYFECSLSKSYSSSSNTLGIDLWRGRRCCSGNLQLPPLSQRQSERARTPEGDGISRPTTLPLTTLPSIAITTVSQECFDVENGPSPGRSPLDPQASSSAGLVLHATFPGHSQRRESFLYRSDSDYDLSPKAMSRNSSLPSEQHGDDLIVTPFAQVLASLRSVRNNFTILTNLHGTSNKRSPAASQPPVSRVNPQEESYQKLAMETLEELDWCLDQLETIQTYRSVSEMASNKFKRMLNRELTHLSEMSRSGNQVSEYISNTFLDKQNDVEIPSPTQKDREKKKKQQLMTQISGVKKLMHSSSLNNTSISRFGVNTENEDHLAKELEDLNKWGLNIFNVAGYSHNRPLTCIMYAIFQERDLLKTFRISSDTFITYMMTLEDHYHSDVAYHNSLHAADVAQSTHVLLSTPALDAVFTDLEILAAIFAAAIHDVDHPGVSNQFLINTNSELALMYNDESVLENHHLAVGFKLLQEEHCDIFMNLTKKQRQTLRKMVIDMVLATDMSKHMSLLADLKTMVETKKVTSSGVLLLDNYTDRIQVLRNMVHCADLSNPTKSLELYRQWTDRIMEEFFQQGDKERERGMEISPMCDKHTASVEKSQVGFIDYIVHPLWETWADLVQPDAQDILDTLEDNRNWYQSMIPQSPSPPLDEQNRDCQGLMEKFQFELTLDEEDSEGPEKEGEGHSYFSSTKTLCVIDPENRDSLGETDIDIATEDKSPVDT
# Outline: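 Cell-based read-out of cAMP via a modified cyclic nucleotide-gated channel and membrane potential dye (535/590 nm) in HEK293 cells expressing PDE4 endogenously. Compounds tested up to 22.9 uM final; 100 uM RO 20-1724 reference.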
# [4] = target: Cytochrome P450 3A4 (Homo sapiens) (UniProt P08684); experiment: qHTS Assay for Inhibitors and Substrates of Cytochrome P450 3A4 (AID 884); also: nearly all actives have a fitted effect of over 50% in size
# Sequence of Cytochrome P450 3A4 (Homo sapiens) (P08684 whole entry, looked up): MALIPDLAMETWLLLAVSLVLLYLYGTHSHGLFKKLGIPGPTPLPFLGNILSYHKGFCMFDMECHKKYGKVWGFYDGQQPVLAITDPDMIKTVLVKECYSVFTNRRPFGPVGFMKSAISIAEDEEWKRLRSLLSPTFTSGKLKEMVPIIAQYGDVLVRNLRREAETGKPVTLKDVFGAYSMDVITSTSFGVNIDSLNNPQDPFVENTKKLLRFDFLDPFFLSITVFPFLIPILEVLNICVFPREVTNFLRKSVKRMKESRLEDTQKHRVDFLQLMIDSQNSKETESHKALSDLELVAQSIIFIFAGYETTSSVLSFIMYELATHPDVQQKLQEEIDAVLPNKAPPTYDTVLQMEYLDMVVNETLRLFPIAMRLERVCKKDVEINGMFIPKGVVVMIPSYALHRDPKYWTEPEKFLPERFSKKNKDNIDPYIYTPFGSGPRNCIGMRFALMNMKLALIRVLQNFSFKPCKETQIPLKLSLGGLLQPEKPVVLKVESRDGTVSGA
# Outline: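 20 nM human CYP3A4 with 25 uM Luciferin-PPXE (at KM) in 200 mM KPO4, preincubated 10 min with compound; NADPH regeneration started a 60 min RT reaction. Luciferin detected by luminescence, normalized to 57 uM ketoconazole as full inhibition.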
# [5] = target: Cytochrome P450 3A4 (Homo sapiens) (UniProt P08684); experiment: qHTS Assay for Activators of Cytochrome P450 3A4 (AID 885); also: potency is read from the fitted curve at half-maximal effect; nearly all actives have a fitted effect of over 65% in size
# Outline: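 Signal was normalized against complete inhibition by 57 uM ketoconazole. The reaction used 20nM CYP3A4 with 25uM Luciferin-PPXE, 10-min compound preincubation and a 60-min NADPH-supported step at RT.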
# [6] = target: Cytochrome P450 2D6 (Homo sapiens) (UniProt P10635); experiment: qHTS Assay for Inhibitors and Substrates of Cytochrome P450 2D6 (AID 891); also: potency is read from the fitted curve at half-maximal effect; nearly all actives have a fitted effect of over 60% in size
# Sequence of Cytochrome P450 2D6 (Homo sapiens) (P10635 whole entry, looked up): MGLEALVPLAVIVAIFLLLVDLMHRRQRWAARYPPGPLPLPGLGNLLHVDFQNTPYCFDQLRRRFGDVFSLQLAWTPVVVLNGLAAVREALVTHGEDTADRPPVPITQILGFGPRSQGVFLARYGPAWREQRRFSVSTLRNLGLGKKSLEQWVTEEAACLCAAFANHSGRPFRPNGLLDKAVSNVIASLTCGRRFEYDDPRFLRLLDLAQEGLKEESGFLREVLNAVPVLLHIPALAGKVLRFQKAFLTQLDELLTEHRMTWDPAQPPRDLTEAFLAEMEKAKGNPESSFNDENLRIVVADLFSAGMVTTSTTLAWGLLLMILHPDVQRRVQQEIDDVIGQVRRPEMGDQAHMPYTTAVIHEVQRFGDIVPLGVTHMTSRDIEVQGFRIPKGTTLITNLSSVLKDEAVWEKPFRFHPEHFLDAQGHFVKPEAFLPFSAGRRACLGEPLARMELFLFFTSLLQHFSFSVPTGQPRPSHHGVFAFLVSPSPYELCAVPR
# Outline: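 Human CYP2D6 (5 nM) with 30 uM Luciferin-ME EGE (at Km) in 100 mM KPO4, compound preincubated 10 min, then NADPH regeneration system for 60 min at room temperature. Luciferin read by luminescence; normalized to 1.43 uM quinidine.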
# [7] = qHTS Assay for Lipid Storage Modulators (AID 1519; calls by dose curve); conditions: Drosophila S3 cells, BODIPY lipid droplet/cell ratio, laser cytometry, cells loaded with oleic acid
# Outline: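 Cells seeded at 5,000 per well were treated with compounds over a concentration series and loaded with oleic acid (400 uM, as added). Lipid droplet fluorescence (488 nm excitation, 500-530 nm channel) was read by laser-scanning cytometry and normalized to 20 uM Triacsin C.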
# [8] = target: ATP-dependent 6-phosphofructokinase (Trypanosoma brucei brucei) (UniProt O15648); experiment: qHTS Assay to Find Inhibitors of T. brucei phosphofructokinase: hit validation (AID 492961);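 also: luminescence reports ADP formed as PFK phosphorylates fructose-6-phosphate with ATP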
# Sequence of ATP-dependent 6-phosphofructokinase (Trypanosoma brucei brucei) (O15648 whole entry, looked up): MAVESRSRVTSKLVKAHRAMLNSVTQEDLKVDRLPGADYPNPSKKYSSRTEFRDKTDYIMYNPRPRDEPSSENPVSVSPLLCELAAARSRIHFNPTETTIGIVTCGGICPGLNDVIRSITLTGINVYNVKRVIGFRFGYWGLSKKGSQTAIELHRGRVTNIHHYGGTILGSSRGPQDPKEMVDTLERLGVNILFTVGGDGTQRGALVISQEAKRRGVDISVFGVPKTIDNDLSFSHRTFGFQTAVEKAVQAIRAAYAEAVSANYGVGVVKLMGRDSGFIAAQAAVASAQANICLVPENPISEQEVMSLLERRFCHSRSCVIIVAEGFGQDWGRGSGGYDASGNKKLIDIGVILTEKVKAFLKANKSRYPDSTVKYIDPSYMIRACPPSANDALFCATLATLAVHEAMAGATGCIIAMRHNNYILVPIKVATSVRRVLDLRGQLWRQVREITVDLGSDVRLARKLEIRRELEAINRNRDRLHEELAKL
# Outline: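 Measures ADP output of PFK (1.25 nM) at 0.1 mM ATP, 0.5 mM F6P, pH 8.0 TEA buffer with 5 mM MgCl2. No-enzyme wells define full inhibition; uninhibited enzyme wells define zero.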
# [9] = target: Ubiquitin carboxyl-terminal hydrolase 1 (Homo sapiens) (UniProt O94782); experiment: Inhibitors of USP1/UAF1: Pilot qHTS (AID 504865);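 also: rhodamine fluorescence freed from ubiquitin-rhodamine substrate followed over time; top concentration of the series differs between compounds; nearly all actives have a fitted effect of over 35% in size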
# Sequence of Ubiquitin carboxyl-terminal hydrolase 1 (Homo sapiens) (O94782 whole entry, looked up): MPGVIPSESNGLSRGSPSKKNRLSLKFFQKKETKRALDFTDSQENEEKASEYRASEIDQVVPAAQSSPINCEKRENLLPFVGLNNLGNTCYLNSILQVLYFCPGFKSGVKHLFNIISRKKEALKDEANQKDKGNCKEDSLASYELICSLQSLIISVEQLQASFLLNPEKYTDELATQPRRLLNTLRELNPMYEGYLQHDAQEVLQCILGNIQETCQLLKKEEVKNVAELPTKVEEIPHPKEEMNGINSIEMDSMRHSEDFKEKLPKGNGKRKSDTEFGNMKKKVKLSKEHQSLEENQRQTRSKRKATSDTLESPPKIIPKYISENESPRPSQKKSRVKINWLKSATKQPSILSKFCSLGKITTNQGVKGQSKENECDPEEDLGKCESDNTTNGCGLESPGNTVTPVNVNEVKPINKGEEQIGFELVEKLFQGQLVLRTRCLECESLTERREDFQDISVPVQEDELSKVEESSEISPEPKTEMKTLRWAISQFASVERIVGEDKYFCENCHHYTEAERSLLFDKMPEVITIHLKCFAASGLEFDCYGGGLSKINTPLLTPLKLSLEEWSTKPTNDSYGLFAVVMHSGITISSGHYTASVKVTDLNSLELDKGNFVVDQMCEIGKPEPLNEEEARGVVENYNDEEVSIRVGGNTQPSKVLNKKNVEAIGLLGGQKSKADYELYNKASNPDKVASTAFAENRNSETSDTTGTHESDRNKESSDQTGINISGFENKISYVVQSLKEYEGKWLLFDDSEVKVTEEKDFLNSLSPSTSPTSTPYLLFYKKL
# Outline: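 In 50mM HEPES pH 7.8 containing 0.5mM EDTA, 1mM TCEP, 0.1 mg/ml BSA and 0.01% Tween-20, 1nM USP1/UAF1 is exposed to compound for 15 min, then Ub-Rho (150nM final) is added and fluorescence is read over time.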
# [10] = target: DNA dC->dU-editing enzyme APOBEC-3G (Homo sapiens) (UniProt Q9HC16); experiment: qHTS for inhibitors of Vif-A3G interactions: Validation (AID 588379)
# Sequence of DNA dC->dU-editing enzyme APOBEC-3G (Homo sapiens) (Q9HC16 whole entry, looked up): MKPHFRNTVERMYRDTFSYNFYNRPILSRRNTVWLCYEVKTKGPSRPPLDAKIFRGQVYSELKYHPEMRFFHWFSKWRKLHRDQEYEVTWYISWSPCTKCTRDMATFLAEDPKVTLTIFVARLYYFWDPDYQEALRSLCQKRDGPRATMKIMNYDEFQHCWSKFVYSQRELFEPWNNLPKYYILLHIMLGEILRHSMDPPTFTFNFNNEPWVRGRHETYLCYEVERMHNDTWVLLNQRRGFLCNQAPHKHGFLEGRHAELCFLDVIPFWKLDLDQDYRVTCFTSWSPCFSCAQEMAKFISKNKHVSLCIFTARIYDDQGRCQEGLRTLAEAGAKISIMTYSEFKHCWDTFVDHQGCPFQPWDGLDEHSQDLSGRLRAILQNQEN
# Outline: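 HeLa cells stably expressing Vif and A3G-eYFP, 700 cells/well, incubated overnight at 37 deg C, then exposed to compound overnight at 37 deg C. Inhibition of Vif-mediated degradation read as increased yellow fluorescence (Ex 488/Em 500-530) by laser-scanning cytometry.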
# [11] = target: Luciferin 4-monooxygenase (Photinus pyralis) (UniProt P08659); experiment: Biochemical firefly luciferase enzyme assay for NPC (AID 624030);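 also: purified P. pyralis luciferase at 10 nM with luciferin and ATP substrate; nearly all actives have a fitted effect of over 70% in size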
# Sequence of Luciferin 4-monooxygenase (Photinus pyralis) (P08659 whole entry, looked up): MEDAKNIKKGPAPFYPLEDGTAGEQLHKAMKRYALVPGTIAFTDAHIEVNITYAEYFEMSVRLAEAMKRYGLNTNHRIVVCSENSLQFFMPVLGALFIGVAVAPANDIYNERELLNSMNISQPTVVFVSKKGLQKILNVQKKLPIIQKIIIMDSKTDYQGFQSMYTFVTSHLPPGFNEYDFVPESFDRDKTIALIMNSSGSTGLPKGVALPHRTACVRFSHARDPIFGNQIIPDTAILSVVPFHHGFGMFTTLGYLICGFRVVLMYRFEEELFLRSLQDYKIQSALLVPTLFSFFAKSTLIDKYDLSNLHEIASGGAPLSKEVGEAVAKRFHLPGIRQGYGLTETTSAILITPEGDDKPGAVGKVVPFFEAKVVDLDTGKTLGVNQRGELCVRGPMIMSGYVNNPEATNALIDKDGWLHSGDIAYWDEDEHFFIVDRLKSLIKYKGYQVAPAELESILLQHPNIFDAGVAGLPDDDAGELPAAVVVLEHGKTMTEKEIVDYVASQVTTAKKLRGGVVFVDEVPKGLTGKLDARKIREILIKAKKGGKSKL
# Outline: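 Direct inhibition of firefly luciferase enzyme (10 nM final, 50 mM Tris Acetate) assessed by luminescence within 5 minutes. Percent activity scaled between DMSO and PTC124 positive control, with concentration-effect curves classified by fit quality and response.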
# [12] = S16 Schwann cell viability assay (CellTiter-Glo assay) (AID 624031);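 also: native untransfected S16 rat Schwann cells; cellular ATP luminescence as a viability measure; nearly all actives have a fitted effect of over 70% in size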
# Outline: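 Cells were seeded at 500-750 per well in phenol red-free DMEM with 10% FBS and left overnight. Compounds or DMSO were pinned in, incubation ran 24 h at 37 °C/5% CO2, then CellTiter-Glo reagent was added and luminescence measured.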
# [13] = S16 Schwann cell PMP22 intronic element firefly luciferase assay (AID 624032); also: potency is read from the fitted curve at half-maximal effect; nearly all actives have a fitted effect of over 30% in size
# Outline: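 Luciferase reporter of PMP22 intronic-element expression in stably transfected S16 rat Schwann cells, read by ONE-Glo luminescence after 24 h compound exposure at 37 C. Activity scaled between DMSO (0%) and positive-control PTC124; concentration-effect curves quality-classified.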
# [14] = S16 Schwann cell PMP22 intronic element beta-lactamase assay (AID 624044; calls by dose curve; also: nearly all actives have a fitted effect of over 15% in size)
# Outline: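 Rat S16 Schwann cells with beta-Lac driven by a PMP22 intronic element, compound-treated 24 h at 37 °C. LiveBLAzer FRET B/G read: 460 nm normalized to potassium clavulanate vs DMSO; 535 nm FRET as viability; concentration-effect curves classified.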
# [15] = tested on: Zika virus NS2B-NS3 protease; experiment: Primary screen GU AMC qHTS for Zika virus inhibitors (AID 1347154); also: nearly all actives have a fitted effect of over 70% in size
# Outline: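 Fluorogenic AMC-substrate cleavage by noncovalent NS2B-NS3 protease complex (25 nM, pH 8.0 Tris buffer with Tween 20) followed for 15 minutes at room temperature (~20% conversion). Percent inhibition from ex340/em450 signal change, fitted by 4-parameter Hill equation.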
# [16] = Confirmatory qHTS for small molecule stabilizers of the endoplasmic reticulum resident proteome: Secreted ER Calcium Modulated Protein (SERCaMP) assay (AID 1508628); also: potency is read from the fitted curve at half-maximal effect; nearly all actives have a fitted effect of over 40% in size
# Outline: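 We seeded SH-SY5Y-GLuc-SERCaMP cells, added compounds (three concentrations in the primary run, eleven up to 76.6 uM in confirmation), incubated 16 h, depleted ER calcium with thapsigargin, and read luciferase 4 h later.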
# [17] = Cell Viability qHTS for small molecule stabilizers of the endoplasmic reticulum resident proteome (AID 1508629); conditions: cell viability counter-screen, 100 nM thapsigargin for final 4 h;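 also: potency is read from the fitted curve at half-maximal effect; compound exposure about 46 h in total before the viability read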
# 3D7 = experiment: qHTS profiling for inhibitors of Plasmodium falciparum proliferation (AID 504749); also: nearly all actives have a fitted effect of over 60% in size; conditions: P. falciparum in erythrocytes, SYBR Green DNA, 72 h; series mostly up to 28.7 µM
# Outline: (§1)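 Three-day growth assay of blood-stage parasites in erythrocytes (0.3% parasitemia, 2.5% hematocrit) at 37 C, 5% CO2, quantified by SYBR Green DNA staining after overnight detergent lysis.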
# AA1029 = experiment: as above; conditions: P. falciparum in erythrocytes, SYBR Green DNA, 72 h; series mostly up to 28.7 µM
# Outline: as §1
# AS120 = experiment: as above; conditions: P. falciparum in erythrocytes, SYBR Green DNA, 72 h; series mostly up to 28.7 µM
# Outline: as §1
# ATS189 = experiment: as above; conditions: P. falciparum in erythrocytes, SYBR Green DNA, 72 h; series mostly up to 28.7 µM
# Outline: as §1
# ATS95 = experiment: as above; conditions: P. falciparum in erythrocytes, SYBR Green DNA, 72 h; series mostly up to 28.7 µM
# Outline: as §1
# C2A = experiment: as above; conditions: P. falciparum in erythrocytes, SYBR Green DNA, 72 h; series mostly up to 28.7 µM
# Outline: as §1
# CP185 = experiment: as above; conditions: P. falciparum in erythrocytes, SYBR Green DNA, 72 h; series mostly up to 28.7 µM
# Outline: as §1
# CP191 = experiment: as above; conditions: P. falciparum in erythrocytes, SYBR Green DNA, 72 h; series mostly up to 28.7 µM
# Outline: as §1
# CP192 = experiment: as above; conditions: P. falciparum in erythrocytes, SYBR Green DNA, 72 h; series mostly up to 28.7 µM
# Outline: as §1
# CP194 = experiment: as above; conditions: P. falciparum in erythrocytes, SYBR Green DNA, 72 h; series mostly up to 28.7 µM
# Outline: as §1
# CP201 = experiment: as above; conditions: P. falciparum in erythrocytes, SYBR Green DNA, 72 h; series mostly up to 28.7 µM
# Outline: as §1
# CP203 = experiment: as above; conditions: P. falciparum in erythrocytes, SYBR Green DNA, 72 h; series mostly up to 28.7 µM
# Outline: as §1
# CP215 = experiment: as above; conditions: P. falciparum in erythrocytes, SYBR Green DNA, 72 h; series mostly up to 28.7 µM
# Outline: as §1
# CP217 = experiment: as above; conditions: P. falciparum in erythrocytes, SYBR Green DNA, 72 h; series mostly up to 28.7 µM
# Outline: as §1
# CP237 = experiment: as above; conditions: P. falciparum in erythrocytes, SYBR Green DNA, 72 h; series mostly up to 28.7 µM
# Outline: as §1
# CP238 = experiment: as above; conditions: P. falciparum in erythrocytes, SYBR Green DNA, 72 h; series mostly up to 28.7 µM
# Outline: as §1
# CP247 = experiment: as above; conditions: P. falciparum in erythrocytes, SYBR Green DNA, 72 h; series mostly up to 28.7 µM
# Outline: as §1
smiles,measurement,setting,value
CCN(CC)CCO[C@H]1CC[C@@]2(C)C(=CC[C@@H]3[C@H]2CC[C@]2(C)C(=O)CC[C@H]32)C1,Potency,[1],inactive
same,outcome,[2],inactive
same,Potency,[3],inactive
same,Potency,[4],inactive
same,Potency,[5],15.8 µM (active)
same,Potency,[6],0.0794 µM (active)
same,"activity change, negative = inhibition",[7]; at 57.5 µM (top of the series),-3.37% (inactive)
same,max response,[7]; measured here: cell count channel max response,16%
same,max response,[7]; measured here: lipid channel max response,11.9%
same,Potency,[8],inactive
same,Potency,[9],inactive
same,Potency,[10],inactive
same,Potency,[11],inactive
same,Potency,[12],inactive
same,Potency,[13],9.07 µM (active)
same,Potency,[14],inactive
same,Potency,[15],inactive
same,Potency,[16],31.6 µM (active)
same,Potency,[17],12.6 µM (active)
same,Potency,3D7,inactive
same,Potency,AA1029,inactive
same,Potency,AS120,inactive
same,Potency,ATS189,inactive
same,Potency,ATS95,inactive
same,Potency,C2A,inactive
same,Potency,CP185,inactive
same,Potency,CP191,inactive
same,Potency,CP192,inactive
same,Potency,CP194,inactive
same,Potency,CP201,inactive
same,Potency,CP203,inactive
same,Potency,CP215,inactive
same,Potency,CP217,inactive
same,Potency,CP237,inactive
same,Potency,CP238,inactive
same,Potency,CP247,inactive
